# Shown are actives, neighbours in structure and some others; about 1.9% of the full set was active somewhere.
# Abeta rescue – restores growth of yeast expressing A-beta42 peptide; yeast expressing A-beta42, growth rescue, OD600, 48 h; response scale: 0% DMSO, 100% iron-clioquinol control; actives 0.063% (n = 410,000); Potency, µM (series often up to 46.1 µM), usual class: activators; further: nearly all actives have a fitted effect of over 55% in size
#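 Growth rescue measured by 600 nm absorbance after 48 h yeast culture at 30 C with compound. Values normalized between DMSO and an equimolar ferric chloride plus clioquinol control.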
# FUS suppressor – rescues growth of FUS-expressing yeast. actives 0.24% (n = 390,000). S. cerevisiae FUS-expressing, growth rescue, OD600, 24 h. Potency, µM (titrated, usually from 76.6 µM), usual class: activators; further: nearly all actives have a fitted effect of over 55% in size
#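 Read-out: OD at 600 nm after 24hr at 30C, reporting rescue of FUS-induced yeast toxicity. Cells at OD 0.005 in galactose (2%) minimal medium; compounds tested in a dilution series; CP55940 titration from 92uM final as control.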
# PTHR1 ag – activates the human parathyroid hormone receptor PTHR1; actives 0.075% (n = 410,000); Q03431; HEK293 GP2 PTHR1 cells, GloSensor cAMP luminescence, 1 h; Potency, µM (top dose mostly 115 µM), actives largely listed as activators; further: nearly all actives have a fitted effect of over 55% in size
# Target sequence (Q03431 whole entry, looked up): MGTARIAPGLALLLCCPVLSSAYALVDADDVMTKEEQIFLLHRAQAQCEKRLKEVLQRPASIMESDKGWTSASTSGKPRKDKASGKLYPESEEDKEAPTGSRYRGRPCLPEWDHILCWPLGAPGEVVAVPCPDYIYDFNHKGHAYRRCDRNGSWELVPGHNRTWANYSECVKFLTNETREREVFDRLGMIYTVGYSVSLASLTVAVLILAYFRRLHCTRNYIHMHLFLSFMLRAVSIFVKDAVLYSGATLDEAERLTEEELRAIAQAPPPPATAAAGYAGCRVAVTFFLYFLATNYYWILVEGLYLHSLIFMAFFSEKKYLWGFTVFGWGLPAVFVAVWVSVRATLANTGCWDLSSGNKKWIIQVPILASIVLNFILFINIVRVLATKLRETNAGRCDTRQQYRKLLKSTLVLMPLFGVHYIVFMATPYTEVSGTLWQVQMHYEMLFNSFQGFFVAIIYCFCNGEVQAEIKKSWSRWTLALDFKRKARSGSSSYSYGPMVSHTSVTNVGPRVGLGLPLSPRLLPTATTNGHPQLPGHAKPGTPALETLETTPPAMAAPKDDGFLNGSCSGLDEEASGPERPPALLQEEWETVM
#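 HEK-293-derived GP2 cells expressing PTHR1 and a GloSensor cAMP reporter, 3,000/well, plated overnight, given luciferin plus IBMX (each 0.5 mM as added) for 1 h at 37 °C, then compound for 1 h at 37 °C. Luminescence was read after 15 min at room temperature.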
# TDP43 rescue – TDP-43 toxicity inhibition in yeast; Potency, µM (top dose mostly 46.1 µM), actives largely listed as activators; TDP-43 expressing yeast growth rescue, BacTiter-Glo, 24 h; actives 1.8% (n = 410,000); further: nearly all actives have a fitted effect of over 50% in size
#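 Readout is BacTiter-Glo luminescence of cell growth, so inhibitors register as activators. TDP-43-expressing yeast at OD600=0.02 in galactose medium, after raffinose pregrowth to mid-log, were incubated with compound for 24 hr at 30 deg C.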
# aSyn rescue – rescues yeast growth from alpha-synuclein toxicity; Yeast expressing alpha-synuclein, growth rescue, BacTiter-Glo, 24 h; actives 0.14% (n = 370,000); Potency, µM (doses to about 46.1 µM), hits mostly activators; AID 652106; further: nearly all actives have a fitted effect of over 65% in size
#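 Rescue of yeast growth: cells expressing toxic alpha-synuclein, induced in galactose at OD600 0.02, incubated with compound 24 h at 30 C. ATP luminescence quantified growth; inhibitors of toxicity appear as activators.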
# LDHA inh – LDHA (human) enzyme inhibition; P00338; AID 1347041; actives 0.15% (n = 480,000); purified LDHA, NADH/diaphorase-resazurin fluorescence; stronger effect = lower value; activity change, % (values are at about 110 or 230 µM); in the data active means activity change below about -30%; inconclusive means mostly about -25% to -30%
#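 LDH5 2 nM; NADH 0.06 mM, pyruvate 0.2 mM; 200 mM Tris pH 7.4, EDTA, Tween-20; 5 min RT. Detection: diaphorase 0.133 mg/mL + resazurin 37 µM, fluorescence ex540/em590 at 0 and 20 min; normalized to enzyme-free and DMSO wells.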
# A number is an active result; - = inactive; ? = inconclusive; . = no result given; [ ] = another dose, or the depositor's remark. Unless noted, the call rests on the fitted dose curve; in most records, active means well fitted curve in the direction sought with a large enough effect; inconclusive means small, poorly fitted or top-dose-only effect, or another doubt; inactive means no such curve, though single readings can be large; an effect the other way counts as inactive or inconclusive.
SMILES,Abeta rescue,FUS suppressor,PTHR1 ag,TDP43 rescue,aSyn rescue,LDHA inh
Cc1cc(C)cc(NC(=S)NCCC(C)C)c1,.,.,.,.,.,-
COc1cc(CN2CCN(Cc3ccco3)CC2)cc(OC)c1,-,-,-,-,-,-32
Cc1[nH]c2ccc(C(=O)NCCNC(=O)c3ccc(C(F)(F)F)cc3)cc2c1C,.,.,.,.,.,-
c1ccc(CSC2=NNC(c3ccccn3)S2)cc1 (stereo not given),-,-,-,-,5.6µM,-
O=C(N[C@H]1C/C=C\C[C@H](CC(=O)N(CCO)Cc2ccccc2)C(=O)N[C@H](Cc2c[nH]c3ccccc23)COC1=O)OCC1c2ccccc2-c2ccccc21,-,22.4µM,-,-,-,-
O=C(O)c1cccc(S(=O)(=O)NCCc2ccccc2)c1,-,-,-,-,-,-
CC(C)Sc1cc(N2CCCC2)nc(-c2ccccc2Cl)n1,-,-,-,14µM,-,-
Cc1cccc2sc(N(Cc3cccnc3)C(=O)c3cccs3)nc12,-,-,-,32µM,.,-
CC(C)C(NC(=O)c1ccoc1)c1ccc(F)cc1 (stereo not given),.,.,.,.,.,-
Cc1ccc(NC(=O)CN2C(=O)CCSc3ccccc32)c(C)c1,-,-,-,15.8µM,-,-
CC(C)(CNC(=O)c1cc(-c2ccccc2F)on1)N1CCOCC1,.,.,.,.,.,-
CN(C)C(=O)c1cccc(-c2cnc3c(NC=O)cc(-c4cccc(C(F)(F)F)c4)cn23)c1,-,28µM,-,-,-,-
COc1cccc(NC(=O)c2oc3ccccc3c2NC(C)=O)c1,-,-,-,-,-,-
CCN(C(=O)c1cc2c(=O)n(CC)c3ccccc3c2s1)c1cccc(C)c1,.,.,.,.,.,-
CCCc1cc(=O)n2nc(N(C)CC(=O)Nc3cccc(Cl)c3C)sc2n1,.,.,.,.,.,-
Cc1ccc(C)n1-c1ccc(C(=O)N2CCOCC2)cc1,-,35µM,-,-,-,-
Cc1cccc(NC(=O)c2nc(S(C)(=O)=O)ncc2Cl)c1,-,-,-,20µM,.,-
O=C(NCC(O)COc1cccc(C(F)(F)F)c1)C1CCCCC1 (stereo not given),.,.,.,.,.,-
Cc1ccc(-n2cc(-c3ccccc3)c3c(NC4CCCC4)ncnc32)cc1,-,-,-,35µM,.,-
CCC(C(=O)OCC(=O)Nc1ccc(F)cc1)c1ccccc1 (stereo not given),-,.,-,-,-,-
Cc1cc(-c2csc(Nc3ccccn3)n2)ccc1F,?,-,-,3.98µM,-,-
COc1cc(OC)cc(C(=O)NC(=S)NNC(=O)c2cnccn2)c1,-,-,-,?,3.55µM,-
Cc1ccccc1CNC(=O)c1ccc2ccccc2n1,-,-,-,15.8µM,-,-
COc1cccc(/C(=N/O)C2CC2c2ccc(Cl)cc2)c1 (stereo not given),-,-,-,16µM,-,-
COc1cccc(-c2cnc3c(NC(C)=O)cc(-c4ccccc4OC)cn23)c1,-,-,-,20µM,-,-
SMILES,Abeta rescue,FUS suppressor,PTHR1 ag,TDP43 rescue,aSyn rescue,LDHA inh
CCN(Cc1c(C#N)c2ccccc2n1C)c1ccccc1,.,.,.,.,.,-
FC(F)(F)c1cnc(N2CCc3sccc3C2)c(Cl)c1,.,.,.,.,.,-
CN(Cc1nc(-c2ccccc2Cl)no1)C(=O)COc1ccc2ccccc2c1Br,.,.,.,.,.,-
Cc1ccc(NC(=O)CSc2nc(-c3ccccc3)nc3cc(=O)[nH]n23)cc1,.,.,.,.,.,-
COC(=O)c1ccc(OC(=O)c2cccnc2)cc1,-,-,-,-,-,-
CCC1CCCCN1C(=O)CSc1nc2cc(S(=O)(=O)Nc3ccc(OC)cc3)ccc2o1 (stereo not given),.,.,.,.,.,-
CCn1nc(C)c(/C=N/NC(=O)c2ccc3c(c2)c(C)c(C)n3Cc2ccccc2)c1C,-,11.2µM,-,-,-,-
COc1ccc(CCNC(=O)CSc2nc(Cl)nc3nc[nH]c23)cc1OC,.,.,.,.,.,-
O=C(Cn1ncc(Cl)c(Cl)c1=O)c1ccc(Cl)cc1,-,-,-,-,-,-
COc1ccc(Cl)cc1NC(=O)CSc1nncn2c1cc1oc(C)cc12,.,.,.,.,.,-
O=C(Nc1ccccc1N1CCOCC1)c1ccc2ccccc2n1,-,-,-,12.6µM,-,-
COc1ccc(-n2cc(-c3ccccc3)c3c(NC4CCCCC4)ncnc32)cc1,-,-,?,-,.,-
O=C(Nc1nc(-c2ccccc2)cs1)C1COc2ccccc2O1 (stereo not given),-,-,-,11.2µM,-,-
COc1ccc(C=NNC(=O)NN=Cc2ccc(OC)c(OC)c2)cc1OC,-,-,-,-,-,-
O=C(C1=C[C@@H]2[C@H]3C(=O)N(c4cccc(Cl)c4)C(=O)[C@H]3[C@@H](C(=O)c3ccc(Cl)cc3)N2C=C1)c1ccccc1,-,-,-,-[0.397 µM],-,-
COc1cccc(NC(=O)CN(C)C(=O)c2cccc(S(=O)(=O)N3c4ccccc4CC3C)c2)c1 (stereo not given),-,22.4µM,-,-,-,-
Cc1ccc(-c2cc(C(=O)Nc3ccc(C#N)cc3)c3ccccc3n2)o1,.,.,.,.,.,-
Cc1[nH]c2ccccc2c1CCNC(=S)NC(C)(C)C,.,.,.,.,.,-
c1ccc(-c2cnc(-c3ccccn3)nn2)cc1,-,-,-,22.4µM,-,-
O=C(NCC(c1ccccc1)c1c[nH]c2ccccc12)c1ccccn1 (stereo not given),.,.,.,.,.,-
O=C(CNc1cccc(C(F)(F)F)c1)N/N=C/c1cn(-c2ccccc2)nc1-c1ccccc1,-,-,-,-,-,-
NNC(=O)c1[nH]c2ccc([N+](=O)[O-])cc2c1-c1ccccc1,-,-,?,-,-,-
CCCN(C(=O)COc1cc(=O)n(CC)c2ccccc12)c1ccc(C(C)C)cc1,-,?,-,22µM,.,-

# Assay outcomes: PubChem, National Center for Advancing Translational Sciences (NCATS)
